# KDM4E inh = blocks human JMJD2E demethylase activity. 230,000 compounds, 1.6% hits. Potency, µM (highest dose often 57.1 µM), for inactives: at the top dose activity change, negative = inhibition, actives largely listed as inhibitors. JMJD2E catalytic domain, FDH-coupled NADH fluorescence (FDH is formaldehyde dehydrogenase). B2RXH2; active means well fitted inhibition curve with a large enough effect, not every such curve was filed as active; inconclusive means small, poorly fitted or top-dose-only effect, or another doubt; inactive means no such curve, though single readings can be large or run the other way;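 further: potency means the concentration at half of the fitted maximal effect; 0% = wells with enzyme and -100% = buffer wells without enzyme; nearly all actives have a fitted effect of over 50% in size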
# Target sequence (B2RXH2 1-337 limits assumed): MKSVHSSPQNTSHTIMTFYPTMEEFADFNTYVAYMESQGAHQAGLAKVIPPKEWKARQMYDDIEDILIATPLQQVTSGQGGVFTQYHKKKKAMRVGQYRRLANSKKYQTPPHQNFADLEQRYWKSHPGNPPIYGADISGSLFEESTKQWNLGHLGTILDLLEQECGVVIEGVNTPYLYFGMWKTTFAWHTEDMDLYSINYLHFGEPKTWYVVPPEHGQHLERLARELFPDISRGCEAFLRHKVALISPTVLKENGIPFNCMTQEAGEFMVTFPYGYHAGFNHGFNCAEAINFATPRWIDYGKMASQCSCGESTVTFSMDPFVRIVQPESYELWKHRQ
# HP1b binding inh = inhibitors of HP1-beta chromodomain binding to methylated histone tails; P83916; AlphaScreen HP1-beta / biotin-H3K9me3 peptide binding; Potency, µM (top dose mostly 114 µM), for the others: at the top dose activity change, negative = inhibition, usual class: inhibitors; 390,000 compounds, 0.56% hits; AID 540317; further: potency means the concentration at half of the fitted maximal effect; nearly all actives have a fitted effect of over 70% in size
# Target sequence (P83916 whole entry, looked up): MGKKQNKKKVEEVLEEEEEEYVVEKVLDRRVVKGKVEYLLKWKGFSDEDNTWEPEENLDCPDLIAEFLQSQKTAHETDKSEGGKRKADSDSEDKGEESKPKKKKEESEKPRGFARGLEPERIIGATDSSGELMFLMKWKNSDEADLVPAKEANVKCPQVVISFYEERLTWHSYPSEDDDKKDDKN
#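 HP1-beta protein (50 nM final) preincubated 30 min at room temperature with biotinylated H3(1-18)K9me3 peptide (50 nM) in PBS pH 7.4, 0.01% Tween-20, then compound added for 30 min. AlphaScreen streptavidin donor/nickel chelate acceptor beads (10 ug/mL final), 30 min dark, luminescence read.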
# PI5P4K alpha inh = inhibitors of human PI5P4K alpha. P48426. PI5P4Kalpha enzyme, ADP-Glo luminescence, 60 min; active compounds read low. max response, %. 330,000 compounds, 1.2% hits. AID 652105; active means max response of -50% or lower; inconclusive means between -30% and -50%; inactive means -30% or higher; further: value at the top dose of about 77 µM; on the % scale 0 is the no-effect control and ±100 the full control effect
#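 Enzyme plus substrate dispensed, test compounds pinned in, then ATP (5 microM final) added. After 60 min at RT, ADP-Glo reagent 1 for 45 min and reagent 2 for 30 min preceded luminescence imaging.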
# JMJD2A Tudor inh = JMJD2A Tudor domain (human) inhibition | O75164 | AlphaScreen JMJD2A-Tudor / H3K4me3 peptide binding | Potency, µM (titrated, usually from 114 µM), for the others: at the highest dose activity change, negative = inhibition, hits mostly inhibitors | 390,000 compounds, 4.4% hits | AID 504339; further: potency means the concentration at half of the fitted maximal effect; on the % scale 0 is the no-effect control and ±100 the full control effect; nearly all actives have a fitted effect of over 50% in size
# L3MBTL1 block = L3MBTL1 (human) inhibition. AlphaScreen L3MBTL1–H3K9me1 peptide binding. Potency, µM (titrated, usually from 57.1 µM), inactives show top-dose activity, negative = inhibition, most hits filed as inhibitors. 230,000 compounds, 0.66% hits. AID 485360; further: potency means the concentration at half of the fitted maximal effect; on the % scale 0 is the no-effect control and ±100 the full control effect; nearly all actives have a fitted effect of over 60% in size
#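 L3MBTL1 (50 nM) pre-complexed 30 min with biotinylated H3(1-15)K9me1 peptide (75 nM), then compounds added for 30 min at room temperature; AlphaScreen streptavidin donor/nickel chelate acceptor beads (10 ug/mL final) read after 30 min dark incubation.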
# BAZ2B block = blocks human BAZ2B; Q9UIF8; AlphaScreen BAZ2B-H3K14Ac peptide displacement; Potency, µM (titrated, usually from 114 µM), inactives show at the highest dose activity change, negative = inhibition, most hits filed as inhibitors; 360,000 compounds, 4.4% hits; further: potency means the concentration at half of the fitted maximal effect; on the % scale 0 is the no-effect control and ±100 the full control effect; nearly all actives have a fitted effect of over 60% in size
#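 Inhibition is scored as reduced AlphaScreen emission. The BAZ2B/b-H3(5-23)K14Ac complex (50 nM each) in PBS pH 7.4, 0.01% Tween-20 meets compound (up to 110 uM) for 30 min at RT before bead addition.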
# * marks the source's active call; other numbers are inactive results; ? = inconclusive; / = no result given; [ ] = another dose, or the depositor's remark. In the library only some 5.7% were active in any assay of this set; here they are far more common. Unless noted, the call rests on the fitted dose curve; in most records, active means well fitted inhibition curve with a large enough effect; inconclusive means small, poorly fitted or top-dose-only effect; inactive means no such curve, though single readings can be large or run the other way.
SMILES,KDM4E inh,HP1b binding inh,PI5P4K alpha inh,JMJD2A Tudor inh,L3MBTL1 block,BAZ2B block
Cc1ccc(Cl)cc1N1CCN(C(=O)CN(c2ccccc2)S(=O)(=O)N(C)C)CC1,10%,6%,-28,-12%[11.4 µM],/,45µM*
CC(=NNC(=S)Nc1ccccc1)c1ccccn1,/,/,-13,/,/,/
O=C(OCC#CCNc1nnc(-c2cccc3ccccc23)o1)c1cccs1,/,/,/,/,4%,-29%
COc1cccc(CNCc2ccc(C(=O)O)cc2)c1OC,-14%,12%,-3,4%,3%[11.4 µM],-32%
COc1ccc2c(c1)-c1c(sn(-c3ccccc3)c1=S)C(C)(C)N2,-4%,?,19,40µM*,32µM*,8.9µM*
OC(COC1CCCCC1)CN1CCN(c2ccccc2)CC1 (centres undefined),1%,23%,/,-13%,1%,27%
CN(C)CCCNC(=O)C[C@H]1C[C@H](C(=O)N2CCOCC2)[C@@]2(CCC3CCCC3)c3[nH]c4cc(CCC(=O)N(C)C)ccc4c3CCN2C1=O,/,25%,1,-17%,-7%,/
CC(=O)Nc1ccc(NC2=C(Cl)C(=O)c3ccccc3C2=O)cc1,-25%,14%,2,-10%,?,-5%
COc1ccc(CN2CCN(Cc3ccccc3C(F)(F)F)CC2)c(OC)c1,/,28µM*,-5,1.6µM*,/,28µM*
CC(=O)c1cccc(N=Nc2c(-c3ccccc3)[nH]n(-c3ccccc3)c2=O)c1,-3%,14µM*,-2,?,-7%,5µM*
Oc1ccc2ccccc2c1C=Nc1ccc(N2CCOCC2)cc1,?,?,2,50µM*,/,40µM*
Clc1ccc(-n2nnc(-c3nccs3)n2)cc1Cl,13µM*,-2%,-25,16µM*,13%,-14%
O=C(O)CCc1ccc(-c2ccccc2)n1-c1ccc(C(=O)O)cc1,/,25%,-14,-31%,/,-5%
CC1(C)OCC(CSC2=C(SCC3COC(C)(C)O3)C(=O)c3ncccc3C2=O)O1 (centres undefined),1µM*,/,/,/,/,/
CC1=CCC(C(=O)O)C(C(=O)NC2CCCCC2)C1 (centres undefined),/,?,4,56µM*,/,50µM*
COc1ccccc1/C=C1\SC(=S)N(CCC(=O)Nc2ccc(C(=O)O)c(O)c2)C1=O,/,?,?,?,/,50µM*
COc1c(O)cccc1/C=N/NC(=O)Cn1ccnc1C,10µM*,20%[57 µM],-1,?,?,?
CC1CCN(CCCOc2ccc(Cl)cc2Br)CC1,?,?,4,20µM*,4%,?
O=C(CN1CCCCC1)Nc1ccc(N2CCCCCC2)cc1,?,?,-7,50µM*,-16%,14µM*
CN1/C(=N\O)c2cccc3cccc1c23,?,-13%,1,17%,19%,4%
O=[N+]([O-])c1cccc(-c2cn(-c3ccccc3)c(=S)[nH]2)c1,5%,26%,-16,-28%,/,1%
COc1ccc(N2CCN(CC(=O)Nc3cccc(S(=O)(=O)N4CCOCC4)c3)CC2)cc1,-7%,-65%,2,7.9µM*,-6%,35µM*
CC1CCN(CC(O)COCCOc2ccc(Br)cc2)CC1 (centres undefined),6%,47%,3,4%[57.1 µM],17%,9%
CC(NC(=O)/C=C/c1ccc(Br)cc1)c1ccc(Cl)cc1 (centres undefined),8%,35%,8,2%,1%,8%
CCN1CCN(Cc2ccc(NC(=O)c3ccc(C)c(NC(=O)c4c[nH]c5cc(C(F)(F)F)ccc5c4=O)c3)cc2C(F)(F)F)CC1,12%,5%,-67*,-22%,/,?
SMILES,KDM4E inh,HP1b binding inh,PI5P4K alpha inh,JMJD2A Tudor inh,L3MBTL1 block,BAZ2B block
Cc1ccnn1Cc1cc(C(=O)O)c2ccccc2n1,2%,14%,1,3%,10%,-21%
NC(=S)NN=Cc1nccc2c(C(F)(F)F)cccc12,/,/,-28,/,/,/
C#CCOCCOCCOCCNc1nc(N2CCN(C(=O)CCCCCCCCCCNC(=O)[C@H]([C@@H](C)CC)n3cc(CCCCN=C(N)N)nn3)CC2)nc(N2CCN(C(=O)CCCCCCCCCCNC(=O)[C@H](CCCCN)n3cc(C)nn3)CC2)n1,/,35µM*,-89*,22µM*,-9%,50µM*
COC(=O)c1cccc(NC(=O)/C(=C\c2ccco2)NC(=O)c2ccco2)c1,/,/,-21,/,/,/
Cc1cccc(C(=O)N/N=C/c2ccoc2)c1,/,17%,?,-26%,/,50µM*
O=C(CNC(=O)N1CC(=O)Nc2ccccc21)NCc1ccc(Cl)cc1,/,18%,1,-18%,/,79µM*
Oc1cccc(C=NCc2ccccc2)c1O,13µM*,-14%,-58*,-25%,/,?
CCOC(=O)C(=Cc1ccc(N(C)C)cc1)C(=O)c1ccccc1,/,/,8,/,/,/
CCOC(=O)C1CCCN(Cc2cccc(Oc3ccccc3)c2)C1 (centres undefined),/,?,-3,3.2µM*,2%,?
COc1ccc(C(c2nnnn2C2CCCC2)N2CCc3ccccc3C2)cc1OC (centres undefined),-16%,29%,5,-33%,-2%,?
O=C(O)COc1cccc2nsnc12,20µM*,28%,-27,-8%,-16%,5%
COCCCNC(=O)c1ccc(Cn2c(SCc3ccc(F)cc3)nc3cccnc32)cc1,/,28%,/,3%,/,-1%
CC(C)OCCCNC(=O)c1ccc(Cn2c(=O)c3cccn3c3cccnc32)cc1,/,38%,/,-14%,/,-21%
Cc1ccccc1CSc1nnc2[nH]c(=O)cc(C)n12,/,44%,/,-8%,/,2%
CC1CCN(C(=O)c2ccccc2NS(=O)(=O)c2ccccc2)CC1,/,35%,9,-7%,/,-6%
Brc1ccccc1C1CC(c2ccccc2)=Nc2ccccc2N1 (centres undefined),?,-24%,7,40µM*,-10%,?
Cc1ccc(NC(=S)N(CCCN2CCCC2)Cc2cccn2Cc2ccc(Cl)cc2)cc1Cl,-13%,-5%,15,?,/,?
Cc1c(C)c(C)c(C(=O)C2CCN(c3ccc([N+](=O)[O-])cn3)CC2)c(C)c1C,0%,15%,2,-5%,40%,1%
NNc1nc(-c2ccccc2)c2ccccc2n1,-24%,38%,4,-20%[57.1 µM],-18%,-32%
O=C(/C=C/c1ccccc1)Nc1cccc(C(=O)NC2CC2)c1,/,23%,-2,-17%,/,/
CNC(=S)N(C)/N=C1/C(=O)N(Cc2c(Cl)cccc2Cl)c2ccccc21,/,-49%,1,5µM*,-10%,25µM*
COc1ccc2c(c1O)C(=O)c1ccccc1C2=O,1%,/,/,/,0%,-24%
COc1ccc(NC(=S)NNc2ccc([N+](=O)[O-])cc2S(=O)(=O)Nc2ccc(C)cc2C)cc1,?,?,?,32µM*,?,25µM*
